{
  "source": "PubChem BioAssay (Tox21)",
  "note": "Several values for one entry are separate records, joined by “and”; a condition that tells them apart may be missing. Equal entries are not always repeated. Results filed as inconclusive are left out. A call without a number means that no potency is given here. A structure can be active in one record and inactive in another. Activity calls are given as the source filed them. The call rests on the fitted dose curve; in most records, active means well fitted cell-killing curve with a large enough effect in the repeat runs; inconclusive means weak or mixed curves; inactive means flat fitted curve, though single readings scatter.",
  "data": [
    {"assay": "qHTS RealTime-Glo MT Cell Viability Assay in HepG2 cells - 24 hour (AID 1224867); further: nearly all actives have a fitted effect of over 50% in size; further: potency means the concentration at half of the fitted maximal effect", "conditions": "RealTime-Glo luminescence; series mostly up to 76.8 µM", "text": "U.S. Tox21 Program National Center for Advancing Translational Sciences [NCATS] NIH Chemical Genomics Center [NCGC] U.S. Environmental Protection Agency [EPA] National Institutes of Environmental Health Sciences [NIEHS] National Toxicology Program [NTP] U.S. Food and Drug Administration [FDA] Tox21 Assay Overview: Measure of cell viability is critical in the cell-base assay. Analysis of cell viability is necessary for the characterization of cell responses to cytotoxic drugs and environmental stress. A RealTime-Glo MT Cell Viability Assay to monitor cell viability in real time of continues cell culture during 40 hours of compound treatment was used to screen Tox21 10K library compounds in HepG2 cells. The RealTime-Glo MT Cell Viability Assay is a nonlytic, homogeneous, bioluminescent method to measure cell viability in real time using a simple, plate-based method. The assay involves adding NanoLuc luciferase and a cell-permeant prosubstrate to cells in culture. Viable cells reduce the proprietary prosubstrate to generate a substrate for NanoLuc luciferase. This substrate diffuses from cells into the surrounding culture medium, where it is rapidly used by the NanoLuc Enzyme to produce a luminescent signal. The signal correlates with the number of viable cells, making the assay well suited for cytotoxicity studies.\nTox21 Assay Protocol Summary: The mixture of HepG2 cell suspension and reagents were dispensed at 600cells/6 ul/well in 1536-well tissue culture treated black solid bottom plates using a Multidrop dispenser. After the assay plates were incubated at a 37 C/5% CO2 incubator for 5 hours, 23 nL of compounds dissolved in DMSO, positive and negative controls was transferred to the assay plate by a pintool work station. The plates were incubated at 37 C for 40 hours. The luminescence intensity were measured at 0h, 8h, 16h, 24h, 32h and 40h time points using ViewLux plate reader during compound treatment.", "values": [
      {"compound": "O=C(O)COCCN1CCN(C(c2ccccc2)c2ccc(Cl)cc2)CC1", "note": "(stereo not given)", "Potency": "inactive"},
      {"compound": "CC(=O)Nc1ccc2c(c1)Cc1cc(NC(C)=O)ccc1-2", "Potency": "inactive"},
      {"compound": "C=C[C@H]1CN2CC[C@H]1C[C@@H]2[C@@H](O)c1ccnc2ccc(OC)cc12", "Potency": "inactive"},
      {"compound": "C=CC(C)(O)CCC=C(C)C", "note": "(stereo not given)", "Potency": "inactive"},
      {"compound": "CCCCCCCCCCCCO", "Potency": "inactive"},
      {"compound": "O=C1CCc2ccccc2O1", "Potency": "inactive"},
      {"compound": "CC(=O)[C@H]1CC[C@H]2[C@@H]3CC=C4C[C@@H](O)CC[C@]4(C)[C@H]3CC[C@]12C", "Potency": "inactive"},
      {"compound": "CC(=O)Oc1c(C)c(C)c2c(c1C)CC[C@@](C)(CCC[C@H](C)CCC[C@H](C)CCCC(C)C)O2", "Potency": "inactive"},
      {"compound": "CN(C)/N=N/c1nc[nH]c1C(N)=O", "Potency": "inactive"},
      {"compound": "C=CCNCC=C", "Potency": "inactive"},
      {"compound": "O=C(O)CCCCCCCCCCCC(=O)O", "Potency": "inactive"},
      {"compound": "Nc1ccc(N)c(Cl)c1", "Potency": "inactive"},
      {"compound": "Nc1cc(Cl)c(N)c(Cl)c1", "Potency": "inactive"},
      {"compound": "CC(=O)[C@@]1(O)CC[C@H]2[C@@H]3C[C@H](C)C4=CC(=O)C=C[C@]4(C)[C@@]3(F)[C@@H](O)C[C@@]21C", "Potency": "inactive"},
      {"compound": "C=CN1CCCC1=O", "Potency": "inactive"},
      {"compound": "FC(F)(F)C(Cl)Br", "note": "(stereo not given)", "Potency": "inactive"},
      {"compound": "O=C(O)CCCC(=O)O", "Potency": "inactive"},
      {"compound": "O=C1OC2(c3ccccc31)c1cc(I)c(O)c(I)c1Oc1c2cc(I)c(O)c1I", "Potency": "39 µM (active) and 27.9 µM (active)"},
      {"compound": "NCCN", "Potency": "inactive and 38.9 µM (active)"},
      {"compound": "C[N+](C)(C)CCO", "Potency": "inactive"},
      {"compound": "CCCCCCC(C)O", "note": "(stereo not given)", "Potency": "inactive"},
      {"compound": "Oc1ccc(C(c2ccc(O)cc2)C(Cl)(Cl)Cl)cc1", "Potency": "inactive"},
      {"compound": "Cc1ccc(N)c([N+](=O)[O-])c1", "Potency": "inactive"},
      {"compound": "[O-]/[N+](=N\\O)c1ccccc1", "Potency": "inactive"},
      {"compound": "c1ccc2cc3ccccc3cc2c1", "Potency": "inactive"},
      {"compound": "CC1(C)O[C@@H]2C[C@H]3[C@@H]4C[C@H](F)C5=CC(=O)C=C[C@]5(C)[C@@]4(F)[C@@H](O)C[C@]3(C)[C@]2(C(=O)CO)O1", "Potency": "inactive"},
      {"compound": "CC/C(=C(/CC)c1ccc(O)cc1)c1ccc(O)cc1", "Potency": "inactive"},
      {"compound": "C[C@]12CC[C@@H]3c4ccc(O)cc4CC[C@H]3[C@@H]1CC[C@@H]2O", "Potency": "inactive"},
      {"compound": "COC(=O)CC(=O)OC", "Potency": "inactive"},
      {"compound": "C1COCCN1", "Potency": "inactive"},
      {"compound": "CCc1cccc2c3c([nH]c12)C(CC)(CC(=O)O)OCC3", "note": "(stereo not given)", "Potency": "inactive"},
      {"compound": "CC(C)=CCO", "Potency": "inactive"},
      {"compound": "OC[C@@H](O)[C@@H](O[C@@H]1O[C@H](CO)[C@H](O)[C@H](O)[C@H]1O)[C@H](O)[C@@H](O)CO", "Potency": "inactive"},
      {"compound": "Cc1ccc(C)c(O)c1", "Potency": "inactive"},
      {"compound": "Oc1c(Cl)ccc(Cl)c1Cl", "Potency": "inactive"},
      {"compound": "NC[C@H](O)c1ccc(O)c(O)c1", "Potency": "inactive"},
      {"compound": "CC(C)(C)c1cccc(C(C)(C)C)c1O", "Potency": "inactive"},
      {"compound": "C1CN(SSN2CCOCC2)CCO1", "Potency": "inactive"},
      {"compound": "O=C(O)c1ccc(O)cc1", "Potency": "inactive"},
      {"compound": "COc1ccc2nc(N)sc2c1", "Potency": "inactive"}
    ]}
  ]
}
